Compound activity: PubChem BioAssay, several laboratories
CCHFV vOTU inh = CCHFV vOTU protease inhibitors, primary screen, biochemical, Pep-AMC substrate, fluorescence | AID 651958, 2012 | hit rate 0.55% among 370,000 | inhibition, % at 11.5 µM; in the data active = inhibition above about 30%
Mtb FBA inh = Mtb FBA enzyme inhibitors, primary screen, biochemical, fluorescence, strain H37Rv; Fructose-bisphosphate aldolase (Mycobacterium tuberculosis (strain ATCC 25618 / H37Rv)), …; purified M. tuberculosis FBA, fluorescence read-out; inhibition, % at 1 µM; hit rate 2.3% among 360,000; AID 588726, 2011
Target sequence (P9WQA3 whole entry, looked up): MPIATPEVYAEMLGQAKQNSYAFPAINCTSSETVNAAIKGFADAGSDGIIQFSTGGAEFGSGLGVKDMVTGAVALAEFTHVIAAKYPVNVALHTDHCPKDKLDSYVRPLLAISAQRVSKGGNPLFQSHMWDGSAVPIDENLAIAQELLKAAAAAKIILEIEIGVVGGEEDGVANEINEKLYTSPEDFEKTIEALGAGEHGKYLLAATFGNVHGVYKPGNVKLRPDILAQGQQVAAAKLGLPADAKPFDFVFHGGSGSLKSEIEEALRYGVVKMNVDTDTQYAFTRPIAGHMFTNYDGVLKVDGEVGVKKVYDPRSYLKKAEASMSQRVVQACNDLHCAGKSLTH
GDH-TPI counter-1 = GDH-TPI coupling enzyme inhibitors, primary screen, artefact control for M. tuberculosis FBA inhibitor project, biochemical, absorbance, full deck | GDH-TPI coupled enzyme counterscreen, NADH absorbance | inhibition, % at 4.8 µM | hit rate 1.2% among 360,000; in the data active = inhibition above about 30%
RecA splice inh = Mtb RecA intein splicing inhibitors, primary screen, biochemical, fluorescence, HTS. Protein RecA (Mycobacterium tuberculosis (strain ATCC 25618 / H37Rv)), P9WHJ3. cell-free RecA intein splicing. inhibition, % (no concentration beside the values). hit rate 0.75% among 290,000. AID 2221, 2009; in the data active = inhibition above about 30%
Mtb FBA inh conf = M. tuberculosis aldolase blockers, biochemical, fluorescence, strain H37Rv, confirmation | shares compounds with Mtb FBA inh | purified M. tuberculosis FBA, fluorescence read-out | inhibition, % at 1 µM | hit rate 78% among 5,600 | AID 651616, 2012
GDH-TPI counter-2 = GDH-TPI coupling enzyme inhibitors, artefact control for M. tuberculosis FBA inhibitor project, biochemical, fluorescence, high throughput. shares compounds with Mtb FBA inh. GDH-TPI coupled enzyme counterscreen. inhibition, % at 1 µM. hit rate 81% among 5,600; in the data active = inhibition above about 10%
GDH-TPI dose = GDH-TPI coupling enzyme inhibitors, dose response, artefact control for M. tuberculosis FBA inhibitor project, biochemical, fluorescence, IC50; shares compounds with Mtb FBA inh; GDH-TPI coupled enzyme assay, artifact counterscreen; IC50, µM; hit rate 79% among 170; AID 652145, 2013; call rule not given here
Hits are given with their value; i = inactive; nt = not tested or not shown; + = active, no number. Shown are actives, neighbours in structure and some others; about 4.2% of the full set was active somewhere. Rule as the data show it, unless noted: active = inhibition above about 27%; inactive = the rest.

SMILES	CCHFV vOTU inh	Mtb FBA inh	GDH-TPI counter-1	RecA splice inh	Mtb FBA inh conf	GDH-TPI counter-2	others
CCn1c(=N)c(S(=O)(=O)c2ccc(C)cc2)cc2c(=O)n3ccccc3nc21	i	nt	nt	i	nt	nt
COc1ccc2oc(C(=O)OCC(=O)NC3(C#N)CCCC3)c(C)c2c1	i	34.7	i	i	+	+
Clc1nc(Oc2ccccc2)nc(-c2cn(-c3ccccc3)c3ccccc23)n1	i	56	i	i	45	40
CCOC(=O)c1oc2c(CN3CCN(C)CC3)c(O)ccc2c(=O)c1-c1ccccc1OC	i	i	i	i	nt	nt
Cc1c(C)c2cc(Cl)c(OCC(=O)Nc3ccccn3)cc2oc1=O	i	i	i	nt	nt	nt
CCN(CC)C(=O)COc1cc(C)cc2oc(=O)c3c(c12)CCCC3	i	81	i	i	61	43
CC(C)CCN1C(=O)COc2ccccc2C1c1nnnn1-c1ccc2c(c1)OCCO2 (stereo not given)	i	nt	nt	nt	nt	nt
Fc1cccc(Cl)c1/C=N/Nc1ccccn1	i	i	i	i	nt	nt
COc1ccc2oc(-c3ccccc3)c(C(=O)N3CCOCC3)c2c1	i	40.4	i	i	72.2	48.0
Cc1ccccc1Cn1cc(CN2[C@@H](Cc3ccccc3)COc3cc(Br)ccc3S2(=O)=O)nn1	i	nt	nt	nt	nt	nt
CCNC(=S)N(CCN(C)C)Cc1cc2cc3c(cc2[nH]c1=O)OCO3	i	43.6	i	i	57.9	42.8
Cc1ccc(CN2CCCCC(NC(=O)c3cccc([N+](=O)[O-])c3)C2=O)cc1 (stereo not given)	i	nt	nt	nt	nt	nt
CCCN1C(=O)c2ccccc2NC1c1ccc(Cl)c(Cl)c1 (stereo not given)	i	60	i	i	104	107
CC1(C(=O)NCCc2ccccc2)Cc2c(-c3ccc4c(c3)OCO4)ccnc2O1 (stereo not given)	i	46.2	i	nt	59.1	41.0
CC1Cc2nc(SCC(=O)NCC3CCCO3)n(-c3ccccc3)c(=O)c2S1 (stereo not given)	i	i	i	nt	nt	nt
COc1ccc(NC(=O)C2(C)Cc3c(-c4ccc(NC(C)=O)cc4)ccnc3O2)cc1 (stereo not given)	i	i	i	nt	nt	nt
Cc1ccc(S(=O)(=O)N2[C@H](CC(=O)OCc3ccccc3)OC[C@@H]2C(C)C)cc1	i	nt	nt	nt	nt	nt
CC(C(=O)NC1CC(C)(C)NC(C)(C)C1)c1ccc([N+](=O)[O-])cc1 (stereo not given)	i	i	i	i	nt	nt
Cc1ccc([C@H]2C[C@@H](O)[C@H](n3cc(-c4ccc(F)cc4)nn3)CN2C(=O)c2cccs2)cc1	i	i	i	nt	nt	nt
Cc1ccc(-c2nc3ccc(C)cn3c2CC(=O)N(C)C)cc1	i	52	i	i	56	47
CCCCn1c(=O)[nH]c(=O)c2c1nc(-c1ccccn1)n2CC	i	52.6	i	nt	32.6	32.9
COc1cccc(/C=C2\Oc3cc(OCC(=O)N4CCCC4)ccc3C2=O)c1OC	i	i	i	i	nt	nt
CNc1nc(-c2ccccc2)cc(C(F)(F)F)c1C#N	i	i	i	i	nt	nt
Oc1ccc2ccccc2c1CN1CCOCC1	i	i	i	i	nt	nt
CC(=O)Nc1ccc(C(=O)N2CCCC(c3cc(C(=O)NCc4ccccc4)no3)C2)cc1 (stereo not given)	i	i	i	nt	nt	nt
SMILES	CCHFV vOTU inh	Mtb FBA inh	GDH-TPI counter-1	RecA splice inh	Mtb FBA inh conf	GDH-TPI counter-2	others
Cc1ccc(-c2nc(C#N)c(NCCN3CCCCC3)o2)cc1	i	94	i	nt	170	121
COc1ccc(N2CCN(C(=O)c3cc(S(=O)(=O)N4CCCCCC4)ccc3OC)CC2)cc1	i	i	i	nt	nt	nt
CCOC(=O)CC(=O)CSc1nc(-c2cccnc2)ccc1C#N	i	38	i	i	+	+
Cc1cc(OC(C)C(=O)NCC(O)c2ccccc2)c2c(C)c(C)c(=O)oc2c1 (stereo not given)	i	50	i	i	73	45
Cc1ccc(CNC(=O)CCNC(=O)c2ccc([N+](=O)[O-])cc2)cc1	i	i	i	nt	nt	nt
COC(=O)c1cc(=O)nc2sc(-c3cccs3)nn12	i	34.8	i	i	i	i
Cc1ccc(NC(=O)C(=O)c2cn(CC(=O)N3CCCCC3)c3ccccc23)cc1	i	i	i	i	nt	nt
OCC[C@H]1C[C@@H](O)[C@H](O)[C@@]2(Cc3ccccc3O2)O1	i	i	i	nt	nt	nt
COc1cc2cncc(Cc3ccccc3)c2cc1O	i	58.0	i	nt	85.1	78.3
CCC(CC)C(=O)Nc1ccncc1	nt	nt	nt	i	nt	nt
COc1ccc2nc(C)cc(C(=O)O)c2c1	i	79	i	i	i	i	GDH-TPI dose=2.3
Cc1csc2nc3ccccc3c(=O)n12	i	39.4	i	i	66.7	37.9
CCCCC(=O)Nc1ccc(C(=O)NCC2COc3ccccc3O2)cc1 (stereo not given)	i	nt	nt	nt	nt	nt
CCCn1nc2cc(C(=O)NCCCCc3ccccc3)ccc2c1OCC	i	53	i	i	132	104
CCN1CCN(c2ccc(S(=O)(=O)N3CCOCC3)cc2NC(=O)/C=C/c2ccc([N+](=O)[O-])cc2)CC1	i	i	i	i	nt	nt
COc1cccc(/C=N/NC(=O)c2c(C)nc3ccc(Br)cn23)c1O	nt	i	i	i	nt	nt
O=c1c(-c2ccc3c(c2)OCCO3)coc2c(CN3CCOCC3)c(O)ccc12	i	i	i	i	nt	nt
CCCc1cc(=O)n2[nH]cc(-c3ccc(Cl)cc3)c2n1	i	54.3	i	i	i	i
CC1(C(=O)Nc2cnc3ccccc3c2)CCN1C(=O)CCc1ccccc1 (stereo not given)	i	i	i	nt	nt	nt
CCOC(=O)c1c(-c2ccccc2Cl)cn2ccccc12	i	61	i	i	74	68
CC[C@@H](C)[C@H](NC(=O)CNC(=O)Cc1c(C)c2c(cc(C)c3c(C)coc32)oc1=O)C(=O)O	i	82.5	i	i	50.0	34.7
Cc1nc2ccc(NC(=O)N3CCCCC3)cc2nc1C	i	62.7	i	i	159.3	129.8
Cc1ccc2[nH]ccc(=O)c2c1	i	30	i	i	52	39
[O-][n+]1c2ccccc2cc2ccccc21	i	73	i	i	+	+
O=C(Nc1ccccc1Cl)C1CCN(S(=O)(=O)c2cccc3nonc23)CC1	i	i	i	i	nt	nt
CCc1nccc2c1[nH]c1ccccc12	i	80.7	i	i	+	161.2
Cc1ccc2cc(C#N)c(NCCCNC(=O)C3CCCO3)nc2c1 (stereo not given)	i	51	i	nt	92	86
Cc1cc(OCC(=O)NCc2cccnc2)c2c(C)c(C)c(=O)oc2c1	i	30.3	i	i	140.5	121.7
